Screens (PubChem BioAssay)
Luciferase inh: firefly luciferase inhibition. P08659. purified firefly luciferase, luminescence, 8 min. Potency, µM (titrated, usually from 57.1 µM), most hits filed as inhibitors. 72,000 compounds, 2.2% hits. AID 411; active = well fitted inhibition curve with a large enough effect; inconclusive = small, poorly fitted or top-dose-only effect; note: nearly all actives have a fitted effect of over 40% in size
Target sequence (P08659 whole entry, looked up): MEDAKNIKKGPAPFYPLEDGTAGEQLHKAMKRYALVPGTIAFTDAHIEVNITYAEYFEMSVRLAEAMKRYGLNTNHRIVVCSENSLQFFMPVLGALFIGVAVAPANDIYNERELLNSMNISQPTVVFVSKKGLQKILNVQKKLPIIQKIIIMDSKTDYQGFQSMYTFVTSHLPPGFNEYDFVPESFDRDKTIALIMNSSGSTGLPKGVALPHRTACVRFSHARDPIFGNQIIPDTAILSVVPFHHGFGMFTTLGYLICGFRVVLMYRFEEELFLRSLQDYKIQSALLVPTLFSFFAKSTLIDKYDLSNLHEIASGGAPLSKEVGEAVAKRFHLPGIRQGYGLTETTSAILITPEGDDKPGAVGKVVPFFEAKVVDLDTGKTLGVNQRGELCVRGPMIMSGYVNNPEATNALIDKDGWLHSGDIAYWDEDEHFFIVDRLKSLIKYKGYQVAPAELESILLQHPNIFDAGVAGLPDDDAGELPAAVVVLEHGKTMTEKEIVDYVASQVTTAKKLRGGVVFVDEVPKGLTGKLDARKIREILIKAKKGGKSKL
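Compounds were tested as concentration series (qHTS) against purified P. pyralis luciferase with luciferin and 10 uM ATP in 50 mM imidazole pH 7.2, 50 mM KCl, 7 mM MgCl2, 0.01% Tween 20, 0.05% BSA. Luminescence was read after 8 min at ambient temperature.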
Bst PK mod: alters activity of Bacillus stearothermophilus pyruvate kinase; purified pyruvate kinase, luminescence ATP production; ribose 5-phosphate activator present at AC10; Potency, µM; 51,000 compounds, 1.2% hits; in the data active = potency below about 11 µM; inconclusive = mostly about 12 µM to 25 µM;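 the screen sought inhibitors and activators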
GBA activity: alters purified human glucocerebrosidase activity. Potency, µM. P04062. purified enzyme, resorufin glucoside fluorescence (screen aimed at inhibitors), 20 min. 48,000 compounds, 1.1% hits. AID 360; in the data active = potency below about 15 µM; inconclusive = mostly about 16 µM to 33 µM;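 note: the screen sought inhibitors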
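Normal human glucocerebrosidase (0.2 nM final) was assayed with resorufin β-D-glucopyranoside (30 uM final) in 50mM citric acid/KH2PO4, 10mM sodium taurocholate, 0.01% tween-20, pH 5.9. Compounds were titrated; fluorescence (Ex 548, Em 600) read after 20 min at RT.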
Large screens that a line does not name were inactive. An excerpt weighted towards active compounds, which were near 3.4% of everything screened.

CC(C)C[C@H](NC(=O)[C@@H](NC(=O)N[C@@H](Cc1ccccc1)C(=O)O)[C@H]1CCN=C(N)N1)C(=O)N[C@H](C=O)Cc1ccccc1	none (no result: Bst PK mod, GBA activity)
Cc1cc(C(C)(C)C)c(OCCCN2CCOCC2)c(C(C)(C)C)c1	none (no result: Bst PK mod, GBA activity)
Cc1nnc(NC(=O)c2ccccc2F)s1	GBA activity 7.9
O=C(Nc1cccc(NC(=O)c2ccco2)c1)c1ccc2c(c1)OCO2	none
CCC(=O)Nc1ccc(NC(=O)c2ccco2)c(OC)c1	none (no result: Bst PK mod)
CNc1nc(-c2ccc(Cl)cc2)cs1	Luciferase inh 10µM, Bst PK mod 8.1
COc1ccc(CNc2cc(-c3ccccc3C)ncn2)c(OC)c1	none (no result: Bst PK mod, GBA activity)
O=c1[nH][nH]c(=S)c(=O)[nH]1	none (no result: Bst PK mod, GBA activity)
CN1CCN(CC(=O)Nc2nc(-c3ccccc3)cs2)CC1	none (no result: GBA activity)
Cc1nc2c3cnn(-c4ccc(C)c(C)c4)c3ncn2n1	none (no result: Bst PK mod)
COc1cccc(Nc2ncc3ncc(=O)n(C)c3n2)c1	none (no result: Bst PK mod, GBA activity)
O=C(Nc1ccc2c(c1)OCO2)OCc1ccccc1	Luciferase inh 13µM (no result: Bst PK mod)
Cn1cc(Br)c(C(=O)NC2CCCCC2)n1	none
CCCCN(CC)S(=O)(=O)c1cccc2cccnc12	none (no result: Bst PK mod, GBA activity)
CCOc1cccc2cc(-c3nnc(NCc4ccco4)s3)c(=O)oc12	none (no result: Bst PK mod)
C#CCn1cnc2c(cnn2-c2ccc(C)c(C)c2)c1=O	GBA activity 15
O=C(Nc1ccc(-c2nc3cccnc3s2)cc1)c1ccc(Br)o1	none (no result: Bst PK mod, GBA activity)
COc1ccc(C(=O)NC(=O)Nc2cc(C)ccn2)cc1	Luciferase inh 0.5µM, Bst PK mod 0.64
C[C@]12CC[C@H]3c4ccc(O)cc4CC[C@@H]3[C@H]1C/C(=N/O)[C@H]2O	none (no result: Bst PK mod, GBA activity)
Cc1ccccc1N=C1Nc2ccccc2CS1	Luciferase inh 25µM (no result: Bst PK mod)
Cc1ccc(NC(=O)Nc2ccc3c(c2)N(C)C(=O)CS3)nc1	none (no result: Bst PK mod)
CS(=O)(=O)Nc1cccc(-c2cncnc2NCc2cccnc2)c1	none (no result: Bst PK mod, GBA activity)
COC(=O)C1=C(C)NC(C)=C([N+](=O)[O-])[C@@H]1c1ccccc1C(F)(F)F	Luciferase inh 4µM (no result: Bst PK mod, GBA activity)
O=C1CN2C(=Nc3ccc(Cl)cc3C2c2ccccc2)CN1 (configuration not stated)	GBA activity 1.3
Cn1c(O)c(C=NCCCCCC(=O)O)c(=O)n(C)c1=O	none (no result: Bst PK mod, GBA activity)
O=C(Nc1nncs1)c1ccccc1Br	none (no result: Bst PK mod, GBA activity)
CC(=O)OC[C@H]1O[C@@H](O/N=C(\C)CCN2CCCc3nc(C)c(C)cc32)[C@H](OC(C)=O)[C@@H](OC(C)=O)[C@H]1OC(C)=O	none (no result: Bst PK mod, GBA activity)
COc1ccc(C(=O)N2CCC3(CCCN(C)C3)CC2)cc1	none (no result: Bst PK mod, GBA activity)
Cc1ccc(-n2nc3ccc(N)cc3n2)cc1	Luciferase inh 2µM (no result: Bst PK mod, GBA activity)
Cc1nn(-c2ccccc2)c(Cl)c1C1C(C#N)=C(N)Oc2n[nH]c(C)c21 (configuration not stated)	GBA activity inconclusive
N#Cc1ccc(CN2CCC3(CC2)CCN(S(=O)(=O)c2ccccc2)CC3)cc1	none (no result: Bst PK mod, GBA activity)
C[C@H](CCC(=O)O)[C@H]1CC[C@@H]2[C@H]3CC[C@H]4C[C@@H](O)CC[C@@]4(C)[C@H]3CC[C@]21C	none (no result: Bst PK mod, GBA activity)
Cc1c(-c2ccc(O)cc2)nn(-c2ccc(O)cc2)c1-c1ccc(OCCN2CCCCC2)cc1	none (no result: Bst PK mod, GBA activity)
CN1CCN(c2ncc3nc(-c4ccccc4)c(=O)n(CCC#N)c3n2)CC1	none (no result: Bst PK mod, GBA activity)
Cn1cccc1-c1nc2ccc(NC(=O)c3ccco3)cc2[nH]1	Luciferase inh inconclusive (no result: GBA activity)
Cc1ccc(-c2nnn(CC(=O)N(CC(=O)NCc3ccccc3)c3cccc(C)c3C)n2)o1	Bst PK mod 4.4
CC1CCN(Cc2nc3c(c(=O)n(C)c(=O)n3C)n2Cc2c(F)cccc2Cl)CC1	none
COCCn1c(=O)c(-c2cc(F)cc(F)c2)nc2cnc(OC)nc21	none (no result: Bst PK mod, GBA activity)
COc1ccc(C(=O)N2CCC3(CC2)CCN(c2ncccn2)CC3)cc1	none (no result: Bst PK mod, GBA activity)
COc1ccc(C(=O)c2ccccc2O)c(O)c1	none (no result: Bst PK mod, GBA activity)
Cc1ccnc(NC(=O)Nc2ccc(F)cc2)c1	Luciferase inh 10µM (no result: Bst PK mod, GBA activity)
CC(=O)Nc1ccc2oc(-c3cc(F)c(F)cc3Cl)nc2c1	none
COc1cc(NC(=O)CC(C)C)ccc1NC(=O)c1ccco1	Luciferase inh 16µM (no result: Bst PK mod, GBA activity)
COc1ccccc1CN1CCCC2(CCN(C(=O)c3c(C)noc3C)CC2)C1	none (no result: Bst PK mod, GBA activity)
CCCCOC(=O)Cn1c(=N)n(CCN2CCOCC2)c2ccccc21	none
c1nc(NCCc2cnc[nH]2)c2[nH]cnc2n1	none (no result: Bst PK mod, GBA activity)
Nc1ccc(-c2cnc(-c3ccc(N)cc3)nc2)cc1	Luciferase inh 13µM, Bst PK mod inconclusive
CC(=O)O[C@H]1CC[C@@]2(C)[C@@H](CC[C@@]3(C)[C@H]2C(=O)C=C2[C@H]4C[C@](C)(C(=O)OCCN5CCCCC5)CC[C@]4(C)CC[C@@]23C)C1(C)C	none (no result: Bst PK mod, GBA activity)
COc1cccc(NC(=O)c2ccccc2-c2nc(-c3cccc(C)c3)no2)c1	none (no result: Bst PK mod, GBA activity)
COc1ccc(Br)cc1C(=O)Nc1ccc(N2CCN(S(C)(=O)=O)CC2)cc1	GBA activity 12
N[C@@H](C(=O)O)[C@@H]1C[C@H]1C(=O)O	none (no result: Bst PK mod, GBA activity)
O=C(COc1ccccc1)Nc1ccc(-c2nnc(-c3ccco3)o2)cc1	none (no result: GBA activity)
CC(C)(C)NC(=O)C(c1ccncc1)N(C(=O)c1csnn1)C1CC1 (configuration not stated)	Luciferase inh inconclusive, Bst PK mod 9.1 (no result: GBA activity)
